Laboratory results as given in the supplement of paper PMC6555819.

What was measured:
Experiment in all cases: PBM binding z-score (relative to random genomic background probes); higher = stronger binding; sequences stand for … in GC…GCGATTGACAGCGTAGAATGAAGG
[1] = tested on: FXR:RXRa (NR concentration 270 nM, RXRa partner concentration 90 nM)
Outline: (§1)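 Ligand-free nuclear receptor dimers were applied to custom Agilent 4×180K protein-binding microarrays whose double-stranded probes carried direct-repeat seeds, single-nucleotide variants, half-site ablations and random human genomic background sequences in 34-nt variable regions. Incubation lasted 1 h. Binding z-scores were computed against the random background probes from regression-normalized fluorescence.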

[2] = tested on: LXRa:RXRa (NR concentration 270 nM, RXRa partner concentration 90 nM)
Outline: as §1

[3] = tested on: LXRa homodimer (NR concentration 270 nM)
Outline: as §1

[4] = tested on: LXRb:RXRa (NR concentration 270 nM, RXRa partner concentration 90 nM)
Outline: as §1

[5] = tested on: LXRb homodimer (NR concentration 270 nM)
Outline: as §1

[6] = tested on: PPARa:RXRa (NR concentration 270 nM, RXRa partner concentration 90 nM)
Outline: as §1

[7] = tested on: PPARg:RXRa (NR concentration 180 nM, RXRa partner concentration 90 nM)
Outline: as §1

[8] = tested on: PPARg:RXRa 270nM:90nM, anti-RXR (NR concentration 270 nM, RXRa partner concentration 90 nM)
Outline: as §1

[9] = tested on: PPARg:RXRa 30nM:10nM, anti-RXR (NR concentration 30 nM, RXRa partner concentration 10 nM)
Outline: as §1

[10] = tested on: PPARg:RXRa 90nM:30nM, anti-RXR (NR concentration 90 nM, RXRa partner concentration 30 nM)
Outline: as §1

[11] = tested on: PPARg:RXRa DBDmut IVT, anti-RXR (DBD mutation: RXRa K156A/R161A, NR concentration 270 nM, RXRa partner concentration 90 nM)
Outline: as §1

[12] = tested on: PPARg:RXRa IVT, anti-PPARg (NR concentration 270 nM, RXRa partner concentration 90 nM)
Outline: as §1

[13] = tested on: PPARg DBDmut:RXRa IVT, anti-PPARg (DBD mutation: PPARg1 K132A/R137A, NR concentration 270 nM, RXRa partner concentration 90 nM)
Outline: as §1

[14] = tested on: PPARg DBDmut IVT, anti-PPARg (DBD mutation: PPARg1 K132A/R137A, NR concentration 270 nM)
Outline: as §1

[15] = tested on: PPARg homodimer (NR concentration 180 nM)
Outline: as §1

[16] = tested on: PXR:RXRa (NR concentration 270 nM, RXRa partner concentration 90 nM)
Outline: as §1

[17] = tested on: PXR homodimer (NR concentration 270 nM)
Outline: as §1

[18] = tested on: RARa:RXR (NR concentration 270 nM, RXRa partner concentration 90 nM)
Outline: as §1

[19] = tested on: RARa homodimer (NR concentration 270 nM)
Outline: as §1

[20] = tested on: RARb:RXRa (NR concentration 270 nM, RXRa partner concentration 90 nM)
Outline: as §1

Row | Sequence | PBM binding z-score [1] | PBM binding z-score [2] | PBM binding z-score [3] | PBM binding z-score [4] | PBM binding z-score [5] | PBM binding z-score [6] | PBM binding z-score [7] | PBM binding z-score [8] | PBM binding z-score [9] | PBM binding z-score [10] | PBM binding z-score [11] | PBM binding z-score [12] | PBM binding z-score [13] | PBM binding z-score [14] | PBM binding z-score [15] | PBM binding z-score [16] | PBM binding z-score [17] | PBM binding z-score [18] | PBM binding z-score [19] | PBM binding z-score [20]
1 | GTACCAAGGTGAATAGGTCGTTCATGAGTAGGCG | 0.8 | 1.02 | 0.137 | 0.601 | -0.594 | 2.17 | 1.4 | 1.69 | 0.0443 | 0.958 | 1.96 | 2.71 | 0.421 | -1.06 | 0.765 | 0.908 | -0.0414 | 1.62 | -0.236 | 2.12
2 | ATACCAAGGTGATCGTGCGGTCGTTGATACTAAC | 0.823 | 0.293 | 0.286 | -0.0591 | -0.308 | 0.0191 | 0.122 | 0.0521 | -0.564 | -0.232 | 0.367 | 0.959 | -0.0975 | -0.386 | -0.0029 | 0.16 | 0.0689 | -0.0765 | 0.173 | 0.748
3 | GCATATAGGTAATACAAGGTTAAAGTCCGATTGT | 0.589 | 5.43 | 4.13 | 2.63 | -0.0858 | 2.39 | 1.69 | 1.5 | 0.655 | 0.992 | 4.38 | 3.23 | 0.799 | 0.913 | 1.39 | 2.6 | 0.613 | 2.53 | 0.428 | 0.87
4 | ATGTCTAGGTAACCAAGTTCAGTGAATGCCGAAC | 0.425 | 0.708 | 0.547 | 0.184 | 0.286 | 1.08 | 0.622 | 0.664 | -0.0406 | 0.432 | 2.35 | 2.35 | 0.0462 | -0.029 | 0.338 | 2 | 1.53 | 0.884 | -0.202 | 1.21
5 | CCTACTGGGCCATGCAGAGGTCATTGATCATATG | 2.63 | 3.58 | 4.68 | 3.51 | -0.363 | 3.84 | 2.51 | 3.33 | 1.11 | 2.41 | 3.41 | 4.39 | 0.533 | 0.384 | 2.69 | 5 | 1.62 | 4.75 | 0.229 | 3.05
6 | GCATATAGGTAATCCAAGGTGAAAGTCCGATTGT | 2.37 | 2.66 | 0.0628 | 0.738 | -0.267 | 1.76 | 1.15 | 1.24 | 0.358 | 0.949 | 4.62 | 3.17 | 0.831 | 0.665 | 1.03 | 0.638 | 0.241 | 1.53 | 0.647 | 0.51
7 | GATTGTAGATCAAGGTTAAGAAAGACTAAGCTAA | -0.0604 | 0.349 | -0.364 | 0.458 | -0.63 | 1.72 | 1.47 | 2.51 | 0.605 | 2.28 | 1.55 | 1.67 | -0.436 | -0.166 | -0.088 | 0.443 | -0.271 | 0.732 | -0.134 | 0.406
8 | CCGACTGGGGCAAAGGCTACCATACTCAGTACGA | -0.192 | -0.314 | -0.186 | -0.213 | -1.35 | 2.78 | 6.74 | 6.84 | 5.04 | 6.61 | 2.79 | 3.71 | -0.0188 | -0.284 | 0.531 | -0.487 | -0.267 | -0.203 | -0.204 | 0.812
9 | CCTAGCAGGCCAGGGTGACTCAAGCATTTCGCTT | -0.306 | -0.411 | -0.589 | -0.526 | -1.43 | 0.023 | -0.26 | -0.0399 | -0.987 | -0.126 | 0.555 | 0.0938 | -1.83 | -1.19 | -0.646 | -0.537 | -0.777 | -0.0885 | -0.299 | 0.148
10 | CCAGACAGGTGAGAAGGTAACTCGGCCTCGATTA | -0.0113 | 0.14 | -0.0117 | -0.138 | -0.518 | 0.585 | 0.364 | 0.533 | -0.307 | 0.171 | 1.02 | 0.832 | -0.526 | -1.05 | 0.472 | -0.382 | -0.139 | -0.0873 | 0.15 | 0.513
11 | GGAACGAGTGCAAGTTGATAGCAGAGTTTGATGG | -0.219 | -0.282 | -0.428 | -0.496 | -0.508 | -0.279 | 0.107 | -0.41 | -0.349 | -0.508 | -0.142 | -0.639 | 0.145 | -0.69 | -0.875 | 0.885 | 1.16 | -0.297 | -1.23 | 0.365
12 | CGAACTAGGTCCAGGACAGTGAATCTCCGCACGC | -0.204 | -0.571 | -0.353 | -0.95 | -0.661 | -0.195 | 0.3 | -0.587 | -0.632 | -0.449 | 2.08 | 0.856 | -0.489 | -1.24 | -0.302 | -0.535 | -0.312 | -0.417 | -0.0938 | 0.00636
13 | GCTCGGAGGACAAGGTCAGAGCGTTGTCCGTAGA | 2.18 | 1.74 | -0.229 | 1.46 | -0.608 | 2.61 | 0.378 | 1.37 | -0.49 | 0.635 | -0.242 | 0.658 | -1.14 | -1.68 | 0.169 | 1.68 | -0.131 | 2.07 | -0.539 | 3.4
14 | ACTCGGAGGACAAAGTTCAGAGCTACGCCAGTGA | 1.48 | 1.83 | 1.79 | 0.868 | -0.232 | 2.82 | 4.04 | 5.27 | 3.37 | 5.49 | 0.00289 | 1.33 | -0.512 | -0.633 | 1.27 | 1.98 | 1.2 | 1.47 | 0.278 | 2.97
